Molecules are shown by their SMILES. Unmarked numbers belong to inactive results. Records with an inconclusive call do not appear. Active and inactive are the calls of the source. The call rests on the fitted dose curve; in most records, active means well fitted curve in the direction sought with a large enough effect; inconclusive means small, poorly fitted or top-dose-only effect, or another doubt; inactive means no such curve, though single readings can be large; an effect the other way counts as inactive or inconclusive.

A short description of assay [1]: Panc-1005 Cancer Cell Toxicity qHTS against the NCATS CANVASS Library (AID 1347349). Further: nearly all actives have a fitted effect of over 60% in size. Further: potency means the concentration at half of the fitted maximal effect. A digest of the protocol:
(§1)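 Bortezomib titration and single-dose wells served as plate controls. Test compounds, 11 points, acted on 1000 cells/well for 72 h at 37 degrees C; CellTiter-Glo luminescence quantified remaining viable cells.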
A general note: qHTS replaces the single test concentration by a dilution series.

A short description of assay [2]: A2780 Cisplatin Sensitive Ovarian Cancer Cell Toxicity qHTS against the NCATS CANVASS Library (AID 1347353). Further: nearly all actives have a fitted effect of over 60% in size. Further: potency means the concentration at half of the fitted maximal effect. An outline of the steps:
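Cells are plated at 750 per well and rest for 4 hours. Compounds are added across eleven concentrations, and incubated 72 hours before ATP is quantified by luminescence.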

Assay [3] in a line: HEK293 24hr Apoptosis Induction qHTS against the NCATS CANVASS Library (AID 1347359). An outline of the steps: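 HEK293 cells (500/well, DMEM + 10% FBS) were exposed to compounds in an 11-point series for 24 hours at 37 degrees C, then caspase-3/7 activity was read by Caspase-Glo DEVD luciferase luminescence after 15 min.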
Assay [4] is described as follows: SDT Cancer Cell Toxicity qHTS against the NCATS CANVASS Library (AID 1347365). Further: nearly all actives have a fitted effect of over 60% in size. Further: potency means the concentration at half of the fitted maximal effect. An outline of the steps:
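Cytotoxicity is measured from cellular ATP: compounds in an 11-point concentration series are pinned onto SDT cells, incubated 72 hr at 37C, then CellTiterGlo is added and luminescence read.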

Assay [5] can be described thus: qHTS for ATAD5 Agonist screened against the NCATS CANVASS Library (AID 1347367).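 Further: luciferase reporter driven by ATAD5 which rises upon DNA damage.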 An outline of the steps:
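Step one plated reporter cells and let them acclimate 5hr. Step two pinned compounds with MMS as positive and 0.46% DMSO as negative control. After 16hr incubation, fluorescence viability then luminescence were read.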

A short description of assay [6]: G06 Cancer Cell Toxicity qHTS against the NCATS CANVASS Library (AID 1347368). Further: nearly all actives have a fitted effect of over 60% in size. Further: potency means the concentration at half of the fitted maximal effect. A digest of the protocol:
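Cells were plated at 500 per well, then compounds were added over an 11-point range. After 72 hr at 37C, CellTiterGlo was added and luminescence measured as ATP content.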

Assay [7] can be described thus: Inflammasome Signaling qHTS Counterscreen: IL-1-beta AlphaLISA counterscreen against the NCATS CANVASS Library (AID 1347381).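 Further: cell-free check with purified IL-1β in medium and no THP-1 cells; series mostly up to about 57 µM.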 A digest of the protocol:
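Purified IL-1-beta (4 pg/well) + compound, 11-pt conc. series; acceptor beads 6 ug/mL + biotin-Ab 0.6 nM final, 1 h RT; SA-donor 24 ug/ml final, 30 min dark RT; read ex 680/em 615.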

A short description of assay [8]: Redox Reaction Profiling qHTS: Assay Interference Panel against the NCATS CANVASS Library (AID 1347401). Further: potency means the concentration at half of the fitted maximal effect. A digest of the protocol:
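Quantitative HTS over an 11-point series was run in HEPES pH 7.3 with 50 mM NaCl, 200 uM DTT and 5 uM resazurin. Initial and 15-min resorufin fluorescence readings were taken.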

Assay [9] can be described thus: OV-SAHO Cancer Cell Toxicity qHTS against the NCATS CANVASS Library (AID 1347348). Further: nearly all actives have a fitted effect of over 55% in size. Further: potency means the concentration at half of the fitted maximal effect. A digest of the protocol: as §1
Assay [10] in a line: KB-3-1 Cancer Cell Toxicity qHTS against the NCATS CANVASS Library (AID 1347366). Further: nearly all actives have a fitted effect of over 75% in size. Further: potency means the concentration at half of the fitted maximal effect. A digest of the protocol: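 Seed KB-3-1 cells at 500/well in DMEM with 10% FBS, add compounds, incubate 72 hr at 37C and 5% CO2, then add CellTiter-Glo and read luminescence after 10 minutes.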
A short description of assay [11]: DH5-alpha competent E. coli microbial cell viability qHTS against the NCATS CANVASS Library (AID 1347377). The note with it: outcome: dose series up to 46.1 µM unless noted. An outline of the steps: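 Bacteria were dispensed at 0.2 OD, then compounds were pin-transferred. Plates were incubated overnight at 37C, after which BacTiter-Glo was added and luminescence measured 20 min later.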

Assay [12] is described as follows: qHTS assay for small molecule disruptors of mitochondrial membrane potential screened against the NCATS CANVASS Library (AID 1347389). A digest of the protocol:
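Mitochondrial depolarization in HepG2 cells is scored as a falling aggregate-to-monomer fluorescence ratio after 1 hr compound exposure and 30 min staining with Mito-MPS dye at 37C, each compound tested as an 11-point titration.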

Assay [13] in a line: qHTS for inhibitors of ER calcium dysfunction: SERCaMP assay screened against the NCATS CANVASS Library (AID 1347393). Further: nearly all actives have a fitted effect of over 40% in size. Further: potency means the concentration at half of the fitted maximal effect. An outline of the steps: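 qHTS in SH-SY5Y reporter cells: 16 h compound pretreatment, 4 h thapsigargin, then secreted Gaussia luciferase measured by luminescence.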
Assay [14] is described as follows: Vero-766 cells viability qHTS against the NCATS CANVASS Library: Counterscreen for Zika virus inhibition assay (AID 1347394). A digest of the protocol:
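This cytotoxicity counterscreen uses African green monkey Vero 766 cells in the absence of Zika virus. Compounds are incubated with cells for 72 h, and ATP-based luminescence reports viability.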

Assay [15] is described as follows: OV-KATE Cancer Cell Toxicity qHTS against the NCATS CANVASS Library (AID 1347345). An outline of the steps:
as §1

A short description of assay [16]: SW1088 Cancer Cell Toxicity qHTS against the NCATS CANVASS Library (AID 1347350). Further: nearly all actives have a fitted effect of over 75% in size. Further: potency means the concentration at half of the fitted maximal effect. An outline of the steps: as §1
The nature of assay [17]: U-118MG Cancer Cell Toxicity qHTS against the NCATS CANVASS Library (AID 1347351). Further: potency means the concentration at half of the fitted maximal effect. An outline of the steps: as §1
Assay [18] can be described thus: COV-362 Cancer Cell Toxicity qHTS against the NCATS CANVASS Library (AID 1347352). Further: series mostly up to about 38 µM. A digest of the protocol:
(§2)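 First, 1000 cells go into each well and rest for 4 hours. Next, an 11-point dilution range is pinned in. Plates then incubate 72 hours before CellTiter-Glo addition and luminescence reading.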

A short description of assay [19]: UWB1.289-WTBRCA1 Cancer Cell Toxicity qHTS against the NCATS CANVASS Library (AID 1347354). Further: potency means the concentration at half of the fitted maximal effect. A digest of the protocol: as §2
Assay [20] in a line: qHTS for H2AX Agonists against the NCATS CANVASS Library (AID 1347378).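 Further: phospho-H2AX S139 level in CHO-K1 lysates by TR-FRET emission ratio.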 Further: potency means the concentration at half of the fitted maximal effect. A digest of the protocol: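 Following overnight seeding, CHO-K1 cells are incubated with a concentration series of compound for 3 hr at 37C (final DMSO 0.76%). Cells are then lysed, detection antibodies added, and emission ratio 665/620 nm recorded after 24 hr at room temperature.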

As to `O=C(OC[C@H]1O[C@@H](OC(=O)c2cc(O)c(O)c(O)c2)[C@H](OC(=O)c2cc(O)c(O)c(O)c2)[C@@H](OC(=O)c2cc(O)c(O)c(O)c2)[C@@H]1OC(=O)c1cc(O)c(O)c(O)c1)c1cc(O)c(O)c(O)c1`, the Potency was 8.41 µM (active) in assay [1]; 8.33 µM (active) in assay [2]; 23.5 µM (active) in assay [4]; 23.5 µM (active) in assay [6]; 24.1 µM (active) in assay [8]. The Potency result in [3] and in assay [5] was “inactive” each time. In assay [7], the compound was classed as inactive.
On to `C/C(=C\[C@H](C)C(=O)CCCC1CC(=O)NC(=O)C1)[C@@H]1OC(=O)/C=C/CC/C=C/[C@H](O)[C@@H](O)[C@@H]1C`, for which the Potency in assay [9] was 0.747 µM (active); in assay [1], 0.668 µM (active); in assay [2] it was 0.372 µM (active); in assay [4], 0.264 µM (active); in assay [10], 6.62 µM (active); in assay [6] it was 0.372 µM (active). For the same compound, the Potency in [8] was 24.1 µM (active). The Potency entry in [3], in assay [5], in assay [12], in assay [13] and in assay [14] was “inactive” in each case. Also, the compound was called inactive in assay [11].
In the case of `O=C1CC(c2ccc(O)cc2)Oc2cc(O)cc(O)c21` (stereo unspecified), the Potency entry in assay [15], in assay [9], in [1], in [16], in [17] and in assay [18] was “inactive” each time. Also, the Potency result in assay [2], in assay [19], in assay [3], in assay [4], in assay [10] and in assay [6] was “inactive” each time. Besides, the Potency result in assay [20], in assay [14] and in [8] was “inactive” in each case. Also, the compound was called inactive in assay [11] and in assay [7].
In the case of `C/C=C1/CN2C3CC1C1C=CC(=O)N4c5ccccc5[C@@]3(C[C@@H]2C2=C[C@H]3C5CC6N(CC[C@@]67c6ccccc6N(C2=O)[C@@H]37)C/C5=C/C)[C@H]14` (stereo partly specified), the Potency in assay [1] was 7.49 µM (active); in [16], 13.3 µM (active); in assay [17], 11.9 µM (active); in assay [2], 11.8 µM (active); in assay [19], 16.7 µM (active); in assay [4], 10.5 µM (active). The Potency is 10.5 µM (active) in [10], 7.43 µM (active) in assay [6], 21.7 µM (active) in assay [20] and 0.216 µM (active) in assay [13]. Besides, the Potency entry in assay [5] and in assay [8] was “inactive” throughout. The compound was called inactive in assay [11] and in [7].
In the case of `CC1=C2CC[C@]3(C)[C@H](CC=C4[C@@H]5CC(C)(C)CC[C@@H]5C(=O)[C@H](O)[C@]43C)[C@@]2(C)C=C(O)C1=O`, the Potency entry in assay [19], in assay [3], in assay [4], in assay [10], in [5] and in [6] was “inactive” in each case. In addition, the Potency result in assay [20] and in [8] was “inactive” throughout. The outcome in assay [11] and in [7] was inactive. The Potency in assay [13] is 12.2 µM (active).
As to `Oc1ccc(C2Oc3cc(O)c4c(c3[C@@H]2c2cc(O)cc(O)c2)[C@H]2C(c3ccc(O)cc3)c3c(O)cc5c(c3[C@H]2C4c2ccc(O)cc2)[C@H](c2cc(O)cc(O)c2)C(c2ccc(O)cc2)O5)cc1` (stereo partly specified), the Potency was 16.7 µM (active) in assay [9], 4.18 µM (active) in assay [2] and 9.35 µM (active) in [4]. The Potency entry in assay [16], in [17], in assay [5], in [20] and in [13] was “inactive” throughout. The compound was called inactive in [11] and in assay [7].
With `C/C=C/C(=O)C1(O)CC2CC(C(=O)O)CC(C)C2C1C1=C2C(=O)NC(=O)C2=C(CCCCC)C(C)O1` (stereo unspecified), the Potency in assay [16] is 7.49 µM (active); in assay [2], 8.33 µM (active); in [4], 16.6 µM (active); in assay [6], 11.8 µM (active); in assay [13], 19.3 µM (active). For the same compound, the Potency result in [3], in [5], in assay [20] and in assay [14] was “inactive” in each case. The compound was called inactive in [7].
For the compound `CCC(=O)N[C@@H](C[C@H](C)C(Cl)(Cl)Cl)C(=O)N1C(=O)C=C(OC)[C@@H]1C[C@H](C)CCl`, in [16], the Potency is 16.8 µM (active). Further, the Potency result in assay [3], in assay [4], in assay [5], in [6], in assay [20] and in assay [14] was “inactive” each time. The Potency result in assay [8] was “inactive”.

For the origin of these results see PubChem BioAssay (NCATS).
